In the library only some 0.65% were active in any assay of this set; here they are far more common.
RN4220 kill = growth inhibition of S. aureus RN4220, primary screen, OD600; inhibition, % (test concentration not listed); 16 h; 330,000 tested, 0.33% active; AID 1259311, 2017; in the data active means inhibition above about 85%;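 further: plate controls were untreated cells for no effect and reference antibiotic for full effect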
Sa ugtP lethal = growth inhibition of ugtP-null S. aureus, primary screen, RN4220 ugtP deletion, OD600; 16 h; growth inhibition, % (concentration not given with the values); 330,000 tested, 0.54% active; AID 1259309, 2017; in the data active means growth inhibition above about 68%;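 further: plate controls were untreated wells for no effect and antibiotic for full effect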
BJeLR viability = MLPCN primary cell-based screen for lethality selective to Ras in HRASV12 cells. BJeLR (HRASV12) viability, CellTiter-Glo ATP luminescence, 48 h. inhibition, % (concentration not given with the values). 300,000 tested, 0.17% active; in the data active means inhibition above about 50%
An asterisk follows results filed as active; . = no result shown.

SMILES	RN4220 kill	Sa ugtP lethal	BJeLR viability
CCn1cc(C(=O)NCc2cccnc2)c(=O)c2cc(F)c(N3CCN(C(=O)c4ccco4)CC3)cc21	96.1*	100.1*	-0.5
NC(=O)c1cc[n+](CC2=C(C(=O)O)N3C(=O)[C@@H](NC(=O)C(c4ccccc4)S(=O)(=O)[O-])[C@H]3SC2)cc1 (stereo not given in full)	.	.	-2.8
CCN1/C(=C/C=C/C=C/C=C/c2sc3ccccc3[n+]2CC)Sc2ccccc21	91.6*	98.1*	62.9*
Cc1ccc(S(=O)(=O)Nc2ccc3[nH]c(=O)[nH]c3c2)c(C)c1	2.4	1.9	-3.7
COCCCNS(=O)(=O)c1ccc2c(c1)CCN2C(C)=O	0.7	5.2	11.3
CC(CCO)Nc1nc2c(c(=O)n(C)c(=O)n2C)n1Cc1cccc(Br)c1 (stereo not given)	4.4	-4.3	5.2
C/C(=N\NC(=O)c1ccccc1Cl)c1ccccn1	.	.	47.6
COc1cccc(C(=O)NC(=S)Nc2ccc(N3CCCC3)cc2)c1	2.7	86.8*	4.4
COc1ccc(C(C(=O)NC2CCCCC2)N(C(=O)CCl)c2ccc(OC)cc2)cc1 (stereo not given)	-2.8	5.0	117.9*
COc1ccc(-n2c(=O)c3ccccc3n(CC(=O)c3ccccc3)c2=O)cc1OC	0.9	0.6	-3.1
O=C(NN=Cc1c(O)ccc2ccccc12)c1ccc(S(=O)(=O)N2CCCCC2)cc1	11.6	-4.7	.
CC[n+]1c(/C=C(\C)SC)sc2ccccc21	0.6	14.4	-10.5
O=C(CCCCCN1C(=O)c2cccc3cccc(c23)C1=O)NCc1cccnc1	1.4	4.8	80.3*
CCCCC(=O)OCc1c(-c2cccc(OC)c2)ncc2ccccc12	7.0	85.8*	.
CC(Oc1ccccc1)C(=O)Nc1nc(-c2ccncc2)cs1 (stereo not given)	-0.4	-6.1	.
CC(C)COc1ccc(C(=NO)c2ccccc2)cc1	22.1	86.3*	.
COc1cccc(OC)c1C(=O)Nc1sc2c(c1C(N)=O)CCN(Cc1ccccc1)C2	-8.4	-0.2	0.9
COc1cccc(NC(=O)COC(=O)c2ccc3c(c2)OCO3)c1	1.1	2.3	.
O=[N+]([O-])c1ccc(O)c(C=Nc2ccc3c(c2)OCCO3)c1	91.7*	73.6	11.8
CCCn1c2c(c(=N)c3c1CCC3)CCCC2	3.0	3.4	0.9
Cc1cnc(C(=O)N2CCN(S(=O)(=O)c3cc(C(F)(F)F)cc(C(F)(F)F)c3)CC2)cn1	23.3	13.2	.
NC(N)=NS(=O)(=O)c1ccc(NC(=S)Nc2ccc(F)cc2)cc1	2.0	8.6	3.9
O=C(CNc1cccc2ccccc12)NN=Cc1ccc([N+](=O)[O-])o1	99.4*	100.2*	.
COc1ccc(S(=O)(=O)/N=C2\C=C(Nc3ccc(O)cc3)C(=O)c3ccccc32)cc1	.	.	51.0*
O=C(CSc1nnc(NC(=O)C2CC(=O)N(c3ccccc3)C2)s1)NCC1CCCO1 (stereo not given)	0.4	3.5	-2.6
SMILES	RN4220 kill	Sa ugtP lethal	BJeLR viability
O=C(Nc1cccnc1)OCc1ccccc1	-3.9	-3.9	0.7
Cc1cc(C(=O)CCl)c(C)n1CCc1ccc(Cl)cc1	93.4*	97.0*	-0.7
Cc1occc1C(=O)NC1CCCCCCC1	2.9	14.0	19.1
COc1ccc(CCNC(=O)C(=O)NCC2OCCN2S(=O)(=O)c2ccc(F)cc2)cc1 (stereo not given)	-14.3	-10.5	-9.6
N=c1c2c(-c3ccccc3)c(-c3ccccc3)n(Cc3ccco3)c2ncn1CCO	-0.4	84.7*	-4.7
CCOCCCNC(=O)c1cc2sc(Cl)cc2n1CC	4.3	0.4	-2.1
Nc1nc(CCl)nc(Nc2ccc3ccccc3c2)n1	11.3	-8.8	114.0*
S=C1N(c2ccccc2)CN(CCN2CCOCC2)CN1c1ccccc1	-0.4	0.9	-5.4
O=C(CSc1nc2ccccc2s1)NN=Cc1ccco1	4.8	3.1	.
CCCOc1ccc(C(=O)NC(=S)N2CCN(c3cc4c(cc3F)c(=O)c(C(=O)O)cn4CC)CC2)cc1	44.2	95.8*	8.2
Cn1c(/C=C/c2ccccc2)nc2ccccc2c1=O	7.0	-6.0	6.8
N#CC(C#N)=C1C=CC=CN1/C(=C\c1ccco1)C(=O)c1ccc(Br)cc1	98.7*	98.4*	.
CC1CCc2nc(N)c(C#N)c(-c3cccnc3)c2C1 (stereo not given)	2.0	7.5	6.2
CC(C)Oc1ccc(C2CC(=O)N(c3cccc(C(=O)O)c3)C2=O)cc1 (stereo not given)	0.0	12.7	-2.1
Cc1nc(-c2ccccc2)cc(-c2ccccc2)n1	4.0	6.1	-6.2
O=C(O)COc1ccccc1/C=N/NC(=O)CN1CCN(S(=O)(=O)c2ccc(Br)cc2)CC1	.	.	-1.4
COc1ccc(/C=C(\NC(=O)c2ccc(OC)cc2)C(=O)NC(CCSC)C(=O)O)cc1 (stereo not given)	1.2	2.0	-2.0
COc1cc2c(c(OC)c1OC)-c1ccc(O)c(=O)cc1C(NC(C)=O)CC2 (stereo not given)	10.9	0.5	56.9*
CCOC(=S)SCC(=O)Nc1nc(-c2ccc(Br)cc2)cs1	-13.2	98.9*	-13.6
CCOC(=O)Nc1sc2c(c1C(=O)OCC)CCC2	-1.0	61.2	-4.1
CCCCN(CCCC)C(=S)N/N=C/c1c(C)[nH]n(-c2ccccc2)c1=O	.	.	18.2
COc1ccc(C(=O)OCC(=O)Nc2c(C)cccc2C)cc1	1.8	8.2	1.5
CC1CCN(S(=O)(=O)c2ccc3c(c2)C(=NO)c2cc(S(=O)(=O)N4CCC(C)CC4)ccc2-3)CC1	-24.8	-29.0	.
O=C(Nc1ccc(Cl)cc1)c1cc2c(cc1O)[nH]c1ccccc12	95.0*	97.9*	18.6
CCN1CCc2c(sc(NC(=O)c3cc4ccccc4cc3OC)c2C(N)=O)C1	-10.0	-14.0	60.1*
SMILES	RN4220 kill	Sa ugtP lethal	BJeLR viability
O=S(=O)(c1ccc2c(c1)C(=NO)c1cc(S(=O)(=O)N3CCCCC3)ccc1-2)N1CCCCC1	3.2	-8.7	94.9*
Cc1ccc(N(C(=O)c2snc(C(N)=O)c2N)C(C(=O)NCCC(C)C)c2ccco2)cc1 (stereo not given)	-2.2	-5.5	2.0
CCOc1ccc(OCCC(=O)OCC(=O)Nc2ccc3c(c2)OCO3)cc1	2.6	5.5	0.6
O=C(N/C(=C\c1cccc(Br)c1)C(=O)N1CCCCC1)c1ccco1	0.4	2.8	-7.5
CCCn1c(-c2ccccc2)cc(SC)c(C#N)c1=O	6.8	18.8	6.8
O=C1C2C(C(=O)N1N=Cc1cc([N+](=O)[O-])ccc1O)C1C=CC2C12CC2 (stereo not given)	93.1*	81.4	.
Cc1nnsc1S(=O)c1ccc(Cl)cc1 (stereo not given)	5.0	14.3	-7.7
Cc1ccc(C)c(S(=O)(=O)ON2C(=O)c3ccccc3C2=O)c1	-2.5	0.4	.
CC(CCc1ccc2c(c1)OCO2)=NNC(=O)c1ccccc1Br	3.2	-1.4	.
COc1cccc(N(CC(=O)NC2CC3CCC2C3)S(=O)(=O)c2ccccc2)c1 (stereo not given)	4.9	9.0	-6.6
C/C(=N\NC(=O)c1cccc2ccccc12)c1ccccn1	.	.	79.0*
CCc1ccccc1NC(=O)NCc1ccccn1	-0.6	3.6	-7.4
Cc1cc(C(=O)CCl)c(C)n1CCc1ccc(F)cc1	21.0	-1.9	3.5
COC(=O)C[C@](O)(CCCC(C)(C)O)C(=O)O[C@@H]1C(OC)=C[C@]23CCCN2CCc2cc4c(cc2[C@H]13)OCO4	.	.	92.0*
CCOC(=O)c1cnc2c(C)cc(C)cc2c1NCCCN1CCOCC1	0.8	3.8	9.9
O=C(NN=Cc1cc([N+](=O)[O-])ccc1O)C1CC1	89.5*	79.9	.
Cc1ccc(S(=O)(=O)NCC(=O)N(CC(=O)NC(C)(C)C)Cc2ccc3c(c2)OCO3)cc1	0.5	2.1	-9.2

Screening results deposited in PubChem by several laboratories.
